{
  "source": "paper PMC12136788",
  "binders": {"B1": {"name": "chr10:114798999:114799000:-_ENSMUSG00000069520_ENSMUST00000092170|mus_mus|motif|central (ssRNA)", "RNA": "GGGAGUUCUACAGUCCGACGAUCUCAUCUUUAUAUACCUUUUGCACGUAGUGUCGUCACUAUCUGUCAUGGAAAAUAGAGCGGCGAGCACAUCUUCCACCAACCGAACGACAAAAUAGAAUCGUAAAUCCAAAACGUCUAGUCCAACAGAGGAUUGAGCAUCA"}, "B2": {"name": "chr1:225977196:225977197:+_ENSG00000143742_ENST00000304786|hu_mus|FALSE|FALSE (ssRNA)", "RNA": "GGGAGUUCUACAGUCCGACGAUCAUUCCGUUUCCAAAAAUAAAGGUUUUCUAACUGGAAACCCCGACAUUCCUACUCUCUAAAGCAAACUUUAGGACGCAGGCUGGUCUCUCGGCUUUGACAGCUCCAUUACGUAAGUAUAUCCAACAGAGGAUUGAGCAUCA"}, "B3": {"name": "29117783_29124966_335_CDS_ENSG00000163811_ENST00000407426|human|control|control (ssRNA)", "RNA": "GGGAGUUCUACAGUCCGACGAUCUUUUACUGUGCUGUAUAAUAAAAUGCUACCAACUGCUGUGCCAAGAGCCAAUAAGUCAGUCUGGUUACUCAUUCCUACAGCUUCUGAUUUCCUUUUUUUCCUCUGGGGACUUUCCUUGGCCAACAGAGGAUUGAGCAUCA"}, "B4": {"name": "chr7:141450121:141450122:+_ENSG00000106028_ENST00000265304|hu_mus|hu_hu_hu_mus_True|18_38 (ssRNA)", "RNA": "GGGAGUUCUACAGUCCGACGAUCUCAUCCGUUCUAUGCCUUUUCUUUUGUCUGGUCACUCAGAAAUAUAAUGUUAUCAGCUAUGAUUGUUGUUGCUUGUCGCCUCACAUUGUUUUUAUCCAUGUAUUCGCCAUAGUCCACUUUCAACAGAGGAUUGAGCAUCA"}, "B5": {"name": "chr4:115894766:115894767:+_ENSMUSG00000028698_ENSMUST00000030464|mus_hu|mus_mus_mus_hu_True|18_98 (ssRNA)", "RNA": "GGGAGUUCUACAGUCCGACGAUCUUCCACACGGAAAGUACUUGGGGGUUUUCCAACGGCCAGUACCAGUCCGGCCAAACUACCCGAACAGGGUCCUCCCCCUCUCUCCUACAGAACUAAAGCACCCGCCCCCGAACUUUCAAGCAACAGAGGAUUGAGCAUCA"}, "B6": {"name": "chr7:140404665:140404666:+_ENSG00000090266_ENST00000247866|hu_hu|hu_hu_hu_mus_False|1_108 (ssRNA)", "RNA": "GGGAGUUCUACAGUCCGACGAUCUGCGUACAGAGUGCCAGAGAGUUUACAGUGUCAGUCCUCGUCAUCAGGAGGGAUUCCCAGUUCUUCAUCUGUCCACUGUGAAGGAUCUGGAUAUGAAAAGUGACCCAGCACAGCUUCUGACAACAGAGGAUUGAGCAUCA"}, "B7": {"name": "chr1:39494447:39494448:+_ENSG00000168653_ENST00000372967|hu_mus|hu_hu_hu_mus_False|78_108 (ssRNA)", "RNA": "GGGAGUUCUACAGUCCGACGAUCGCAUCGACCAGCCUUCUUAUAGGGCUGUUCUGCACUCUGGAUUAUAAAGUGCCGGUCCAGGCUGAUGCCCAGCUUUUUCUGUAUGUCAAGGAAAGGCAUGGCUCUGCAGUGCCCUUGUCACAACAGAGGAUUGAGCAUCA"}, "B8": {"name": "114145877_114145997_1367_3pUTR_ENSMUSG00000033545_ENSMUST00000095176|mouse|control|control (ssRNA)", "RNA": "GGGAGUUCUACAGUCCGACGAUCUUUGCAGUGGACAAUGUCUGUUCCACAGGCCACUACUUAGUGAUUCUUCCCUUUCAGAACCGAGUCUCUGAGAGGUGAGGGAGGUGAGGCUGCUGUAGAGCCUGGCUGGGGGCGCCUCUGCAACAGAGGAUUGAGCAUCA"}, "B9": {"name": "chr7:130337358:130337359:+_ENSMUSG00000052707_ENSMUST00000094053|mus_mus|FALSE|FALSE (ssRNA)", "RNA": "GGGAGUUCUACAGUCCGACGAUCACAAGAUUUUUUGACCGGGGAACUGGUUUCCUGAGAACCAUGCUCUUUGAUUUAGGACAGGAAUAGAAAACAGAAGAACAUGGCCAACUGCUGCUCUUUUCCCAGAGAUAGAAGCGUCUUCAACAGAGGAUUGAGCAUCA"}, "B10": {"name": "chr2:165877891:165877892:+_ENSMUSG00000027678_ENSMUST00000088095|mus_mus|motif|central (ssRNA)", "RNA": "GGGAGUUCUACAGUCCGACGAUCGAACCUCUGGAUACAUCUUCGGAUUAUGUCUUCAAAGCCAGGCCUCAUGGAAGAUCGGAGUGAGUUUGUAUCUAUAUUGACAACCUUUCCGGAAAGGUCAUGUCUGGUAAUAAAGCUCUCCAACAGAGGAUUGAGCAUCA"}, "B11": {"name": "chr13:100193591:100193592:-_ENSMUSG00000052727_ENSMUST00000064762|mus_mus|motif|central (ssRNA)", "RNA": "GGGAGUUCUACAGUCCGACGAUCUUAAACCCUCAGAGUAAAAGAGCAGUGCGAAACAUACGCUUUACAGACGAAAAUAAACGGAAAUGUAAAUUUUGAAAUAAAUAACUAACAUAGAAAAUAAAAUGAGGUCAUUGUUCACUACAACAGAGGAUUGAGCAUCA"}, "B12": {"name": "chr13:100193591:100193592:-_ENSMUSG00000052727_ENSMUST00000064762|mus_mus|FALSE|FALSE (ssRNA)", "RNA": "B11 RNA with G82U, G83A"}, "B13": {"name": "chr19:7500544:7500545:-_ENSMUSG00000024758_ENSMUST00000025667|mus_mus|FALSE|FALSE (ssRNA)", "RNA": "GGGAGUUCUACAGUCCGACGAUCACAGACACGUACACAAUUUCAUUAGUAAUUUUUUCAUCUCUACGAGUCUUUGUUUAAAAAAACAAAACCGAAAAAACCCUCUCAUGUAACACAGAAACCUUUCCAAUUAUUUUAACACAGCAACAGAGGAUUGAGCAUCA"}, "B14": {"name": "chr3:32586495:32586496:-_ENSG00000144635_ENST00000273130|hu_hu|FALSE|FALSE (ssRNA)", "RNA": "GGGAGUUCUACAGUCCGACGAUCUUUCUGUAAAGAAUCCAAAGCAGUCCAAGGCUUUGACAUGUCAACAACCAGCAUAACUAGAGUAUCCUUCAGAGAUACGGCAUCCAGUGAAAAUUUAAGGAGGCCUUUGUGAUAUAGGUCCAACAGAGGAUUGAGCAUCA"}},
  "note": "Where a chain is given by its changes, count along the chain named. Whole data set: some 24,000 sequences, median “enrichment r” near 0.99, cut for the highest 2% near 3.7. The full list was thinned out, with the highest values kept by preference.",
  "data": [
    {"biological_target": "T1, UNK ZnF1-3 (human, UniProt Q9C0B0 31-174)", "T1 sequence": "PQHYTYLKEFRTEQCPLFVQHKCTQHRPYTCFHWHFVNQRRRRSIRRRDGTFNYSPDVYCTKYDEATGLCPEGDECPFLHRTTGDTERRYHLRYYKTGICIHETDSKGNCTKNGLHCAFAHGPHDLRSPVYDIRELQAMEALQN", "test": "nsRBNS (natural sequence RNA bind-n-seq); RBNS binding buffer (assumed for nsRBNS): 25 mM Tris pH 7.5, 150 mM KCl, 3 mM MgCl2, 0.01% Triton X-100, 500 ug/ml BSA, 20 U/ml SUPERase-In, 4 C; UNK is unkempt and MSI1 is Musashi-1; names of the RNAs are library labels; protein concentration not given here; high values mean tight binding", "units": {"binding signal": "enrichment R"}, "values": [
      {"binder": "B1", "binding signal": 0.824},
      {"binder": "B2", "binding signal": 0.892},
      {"binder": "B3", "binding signal": 0.828},
      {"binder": "B4", "binding signal": 0.364},
      {"binder": "B5", "binding signal": 1.44},
      {"binder": "B6", "binding signal": 1.16},
      {"binder": "B7", "binding signal": 1},
      {"binder": "B8", "binding signal": 0.695},
      {"binder": "B9", "binding signal": 0.987},
      {"binder": "B10", "binding signal": 0.788},
      {"binder": "B11", "binding signal": 4.73},
      {"binder": "B12", "binding signal": 5.86},
      {"binder": "B13", "binding signal": 1.21},
      {"binder": "B14", "binding signal": 1.74}
    ]}
  ]
}
